Measurements reported in PubChem BioAssay (NCI).
Several values for one entry are separate records, joined by “and”; a condition that tells them apart may be missing. Equal values may be shown once. Compounds without any hit were thinned out: in the full panel of roughly 83,000, 20% have a hit.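 Step 1: grow cells in 96-well plates. Step 2: add test compound at a single concentration. Step 3: incubate 48 h. Step 4: record percent growth.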 Values without a mark were called inactive. Activity calls are given as the source filed them. Rule for the calls: active = growth percent below 10; inactive = the rest.

Assays:
Assay in all cases: NCI-60 one-dose screen, 48 h (100 = growth as untreated, 0 = no growth, -100 = all killed)
[1] = system: HCT-15 colon; details: 10 µM
[2] = system: HT29 colon; details: 10 µM
[3] = system: SNB-75 CNS; details: 10 µM
[4] = system: SNB-19 CNS; details: 10 µM
[5] = system: PC-3 prostate; details: 10 µM
[6] = system: UACC-62 melanoma
[7] = system: LOX IMVI melanoma; details: 10 µM unless noted
[8] = system: SK-MEL-28 melanoma; details: 10 µM
[9] = system: SK-MEL-2 melanoma; details: 10 µM
[10] = system: SN12C renal; details: 10 µM
[11] = system: UO-31 renal; details: 10 µM
[12] = system: TK-10 renal
[13] = system: ACHN renal; details: 10 µM
[14] = system: CAKI-1 renal; details: 10 µM
[15] = system: A498 renal; details: 10 µM
[16] = system: CCRF-CEM leukemia; details: 10 µM
[17] = system: MOLT-4 leukemia; details: 10 µM
[18] = system: U251 CNS; details: 10 µM unless noted
[19] = system: SK-MEL-5 melanoma; details: 10 µM unless noted
[20] = system: EKVX NSCLC; details: 10 µM

Compound: O=[N+]([O-])C1=C(c2ccccc2)SC=C(c2ccccc2)S1
- growth [1]: 58.7%
- growth [2]: 69.8%
- growth [3]: 92.7%
- growth [4]: 78.3%
- growth [5]: 62%
- growth ([6]; 10 µM): 54.5%
- growth [7]: 4.56% (active)
- growth [8]: 88.2%
- growth [9]: 88.3%
- growth [10]: 73.7%
- growth [11]: 71.6%
- growth ([12]; 10 µM): 104%
- growth [13]: 83.5%
- growth [14]: 85.5%
- growth [15]: 84%
- growth [16]: 14.8%
- growth [17]: 26.4%

Compound: CC(=O)OCC(OC(C)=O)C(OC(C)=O)C(OC(C)=O)C(OC(C)=O)C(/C=N/Nc1ccccc1)=N/Nc1ccccc1 (centres undefined)
- growth [1]: 59.5%
- growth [2]: 56.1%
- growth [3]: 87.4%
- growth [4]: 88.9%
- growth [18]: 72.5%
- growth [5]: 55.9%
- growth [19]: 91.9%
- growth [7]: 36.8%
- growth [8]: 101%
- growth [9]: 84.3%
- growth [11]: 48.6%
- growth ([12]; 10 µM): 91.2%
- growth [13]: 56.2%
- growth [14]: 72.6%
- growth [15]: 83.4%
- growth [16]: 17.5%
- growth [17]: 30.6%

Compound: O=C(O)COc1ccc(OCC(=O)O)cc1
- growth [1]: 71.7%
- growth [2]: 5.13% (active)
- growth [3]: -11.9% (active)
- growth [4]: 8.27% (active)
- growth [5]: 31%
- growth [19]: 2.69% (active)
- growth ([6]; 10 µM): -3.08% (active)
- growth [7]: -64.4% (active)
- growth [8]: 53.2%
- growth [9]: 64.9%
- growth [11]: 50.5%
- growth ([12]; 10 µM): 20.6%
- growth [13]: 30.1%
- growth [14]: 90.7%
- growth [15]: -14.2% (active)
- growth [16]: 2.46% (active)
- growth [17]: 9.12% (active)

Compound: NC1=C(Cl)C(=O)c2ccccc2C1=O
- growth [1]: 51%
- growth [2]: 58.8%
- growth [3]: -0.135% (active)
- growth [4]: 72.1%
- growth [18]: 50.5%
- growth [5]: 53%
- growth ([6]; 10 µM): -41.4% (active)
- growth [7]: 19.2%
- growth [8]: 105%
- growth [9]: 51.9%
- growth [11]: 84.3%
- growth ([12]; 10 µM): 120%
- growth [13]: 76.8%
- growth [14]: 89.5%
- growth [15]: 104%
- growth [16]: 46%
- growth [17]: 56.1%

Compound: OCC1OC(n2cnc3c(=S)nc[nH]c32)C(O)C1O (centres undefined)
- growth [1]: 104% and 55.5%
- growth [2]: 98.4% and 45.9%
- growth [3]: 110% and 60.5%
- growth [4]: 111% and 97.4%
- growth [18]: 93.5% and 83.2%
- growth [5]: 89.1% and 73.1%
- growth ([6]; 10 µM): 92.3% and 26.7%
- growth [7]: 98.2% and 16.1%
- growth [8]: 113%
- growth [9]: 100% and 57.6%
- growth [11]: 93.9% and 50.5%
- growth ([12]; 10 µM): 97.9% and 40.7%
- growth [13]: 103% and 32.9%
- growth [14]: 104% and 18%
- growth [15]: 105% and 119%
- growth [16]: 107% and 32.7%
- growth [17]: 120% and 35.7%

Compound: COC(=O)C1=COC(C)C2C[n+]3ccc4c([nH]c5ccccc54)c3CC12 (centres undefined)
- growth [1]: 104% and 101%
- growth [2]: 99.4% and 81.3%
- growth [3]: 83.3% and 92.8%
- growth [4]: 101% and 90.3%
- growth [18]: 101% and 88.4%
- growth [5]: 92% and 75.7%
- growth ([6]; 10 µM): 91.1% and 83.1%
- growth ([6]; 100 µM): 52.7% and 32.5%
- growth [7]: 98.9% and 98%
- growth [8]: 106% and 103%
- growth [9]: 103% and 85.1%
- growth [20]: 102% and 93%
- growth [11]: 79.1% and 73.4%
- growth ([12]; 10 µM): 107% and 126%
- growth ([12]; 100 µM): 110% and 56.8%
- growth [13]: 99.7% and 88.9%
- growth [14]: 101% and 94.4%
- growth [15]: 72.8% and 94.7%
- growth [16]: 97.4% and 104%
- growth [17]: 98.8% and 94.3%

Compound: O=C(/C=C/c1ccccn1)c1ccccc1
- growth [1]: -8.15% (active)
- growth [2]: -67.2% (active)
- growth [3]: 66.2%
- growth [4]: 61.8%
- growth [5]: 69.3%
- growth ([6]; 10 µM): 82.4%
- growth [7]: -31.2% (active)
- growth [8]: 100%
- growth [9]: 79.3%
- growth [20]: 93.8%
- growth [11]: 56.5%
- growth ([12]; 10 µM): 19.5%
- growth [13]: -27.1% (active)
- growth [15]: 78.9%
- growth [16]: -12.6% (active)
- growth [17]: 3.13% (active)

Compound: CCCCCCCCCCCC[N+](C)(C)Cc1ccccc1
- growth [1]: 90.8%
- growth [2]: 5.91% (active)
- growth [3]: -12.7% (active)
- growth [4]: 20.5%
- growth [18]: 17.3%
- growth [5]: -18.7% (active)
- growth [19]: -87.1% (active)
- growth ([6]; 10 µM): -41.2% (active)
- growth [7]: 25.9%
- growth [8]: 17.5%
- growth [9]: -11.9% (active)
- growth [10]: 10.1%
- growth [11]: 55.4%
- growth ([12]; 10 µM): -1.57% (active)
- growth [13]: 78.7%
- growth [14]: 82.1%
- growth [15]: 79%
- growth [16]: -15.9% (active)
- growth [17]: -21.9% (active)

Compound: NNc1ccc2ccccc2c1
- growth [1]: 91.2% and 97%
- growth [2]: 99.8% and 104%
- growth [3]: 79.1% and 75.7%
- growth [4]: 99% and 102%
- growth [5]: 73% and 82%
- growth ([6]; 10 µM): 78% and 99.9%
- growth [7]: 75.5% and 91.7%
- growth [8]: 111% and 114%
- growth [9]: 101% and 108%
- growth [10]: 94.7% and 102%
- growth [11]: 52.5% and 68.7%
- growth ([12]; 10 µM): 109% and 120%
- growth [13]: 81.6% and 98.7%
- growth [14]: 84.6% and 95.5%
- growth [15]: 88.5%
- growth [16]: 84.1% and 114%
- growth [17]: 94.3% and 109%

Compound: CC(C)(C)CC(C)(C)c1ccc(OCCO)cc1
- growth [1]: 99.8%
- growth [2]: 99.3%
- growth [3]: 101%
- growth [4]: 106%
- growth [18]: 104%
- growth [5]: 117%
- growth ([6]; 10 µM): 106%
- growth [7]: 99.1%
- growth [8]: 141%
- growth [10]: 103%
- growth [11]: 88.2%
- growth ([12]; 10 µM): 78.2%
- growth [13]: 117%
- growth [14]: 115%
- growth [15]: 115%
- growth [16]: 106%
- growth [17]: 85.4%

Compound: O=C(/C=C/c1cccnc1)c1ccccc1
- growth [1]: 63.2%
- growth [2]: 14.1%
- growth [3]: 87.8%
- growth [4]: 82.8%
- growth [18]: 37.3%
- growth [5]: 88.1%
- growth ([6]; 10 µM): 103%
- growth [7]: 27.5%
- growth [8]: 102%
- growth [9]: 94.2%
- growth [11]: 84.1%
- growth ([12]; 10 µM): 93.9%
- growth [13]: 79.8%
- growth [15]: 89.7%
- growth [16]: 41.3%
- growth [17]: 82.3%

Compound: Clc1cc(Cl)c(Cl)nn1
- growth [1]: 107%
- growth [2]: 99.2%
- growth [3]: 107%
- growth [4]: 94.2%
- growth [5]: 80.9%
- growth ([6]; 10 µM): 88.7%
- growth [7]: 95.7%
- growth [8]: 116%
- growth [9]: 99.9%
- growth [10]: 98%
- growth [11]: 106%
- growth ([12]; 10 µM): 146%
- growth [13]: 113%
- growth [14]: 109%
- growth [15]: 109%
- growth [16]: 88.7%

Compound: CC1=CC(C)=Nc2ccc(Cl)cc2N1
- growth [1]: 113%
- growth [2]: 119%
- growth [3]: 90.4%
- growth [4]: 106%
- growth [18]: 101%
- growth [5]: 91.9%
- growth ([6]; 10 µM): 103%
- growth [7]: 91.4%
- growth [8]: 124%
- growth [9]: 109%
- growth [11]: 85.9%
- growth ([12]; 10 µM): 117%
- growth [13]: 105%
- growth [14]: 89.8%
- growth [15]: 106%
- growth [16]: 93.9%
- growth [17]: 97.5%

Compound: CCN(CC)c1ccc(NC(C(=O)c2ccccc2)c2ccccc2)cc1 (centres undefined)
- growth [1]: -16.4% (active)
- growth [2]: 12.4%
- growth [3]: 81.7%
- growth [4]: 36.6%
- growth [18]: -17.5% (active)
- growth [5]: 83.7%
- growth ([6]; 10 µM): 28.3%
- growth [7]: -43.4% (active)
- growth [8]: 16.9%
- growth [9]: 78.4%
- growth [11]: -24.8% (active)
- growth ([12]; 10 µM): 41%
- growth [13]: -34.6% (active)
- growth [14]: 17.8%
- growth [16]: 10.3%
- growth [17]: 12.8%
